The source of these data is PubChem BioAssay (NCATS).

Test [1] deals with CRL-7250. Description: Cytotoxic Profiling of Annotated Libraries Using Quantitative High-Throughput Screening (AID 1296008). For max response: % is set by controls: 0 for no effect and ±100 for the full control effect. Note: potency is the fitted concentration of half-maximal effect. The conditions noted are these: Five cell lines viability, CellTiter-Glo ATP luminescence, 48-72 h; max response: stronger effect = lower value. In a few lines: (§1)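 Compounds were pin-transferred onto cells and incubated 48 or 72 hr at 37 degree Celsius, 95% humidity. CellTiter-Glo was added, plates sat 10 min at room temperature, then ATP-coupled luminescence was imaged as the viability read-out.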
A general note: ATP-based viability assays read luminescence as a measure of living cells.

In test [2] the test system is HEK293. Described as above. The conditions noted are these: Five cell lines viability, CellTiter-Glo ATP luminescence, 48-72 h; max response: stronger effect = lower value. In a few lines: as §1
Test [3] deals with HaCat. The description is as above. The conditions noted are these: Five cell lines viability, CellTiter-Glo ATP luminescence, 48-72 h; max response: stronger effect = lower value. In a few lines:
as §1

Test [4] has as its system KB-3-1. The description is as above. The conditions noted are these: Five cell lines viability, CellTiter-Glo ATP luminescence, 48-72 h; max response: stronger effect = lower value. In a few lines:
as §1

In test [5] the test system is NIH3T3. The test is described as above. The conditions noted are these: Five cell lines viability, CellTiter-Glo ATP luminescence, 48-72 h; max response: stronger effect = lower value. The procedure, abridged:
as §1

Test [6] has as its system HACAT. Put plainly: qHTS assay to identify novel small-molecules to repurpose for Merkel cell carcinoma treatment (AID 1296009). The conditions noted are these: MCC and control cell lines, CellTiter-Glo viability, 72 h; at 44.8 µM (top of the series) unless noted. In a few lines: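 Cells exposed to NPC (8-point) and MIPE (11-point) compound dilutions for 72 hr at 37 degree celsius; viability read by CellTiter-Glo luminescence, normalized to no-cell and DMSO in-plate controls.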
For orientation: Quantitative high-throughput screening tests each substance at several concentrations.

Records with an inconclusive call do not appear. Values without a mark were called inactive. The source made the active and inactive calls. Calls come from the whole dose curve; as a rule, active = well fitted inhibition curve with a large enough effect; inconclusive = small, poorly fitted or top-dose-only effect; inactive = flat fitted curve, though single readings scatter. Non-standard residues stand in square brackets, D forms with d. Residues, ends and D or L forms follow the SMILES beside them. *: point of attachment. Nva = CCC[C@H](N)C(=O)O; Cbz = O=C(OCc1ccccc1)*
Note: nearly all actives have a fitted effect of over 60% in size.

On to `C#C[C@]1(O)CC[C@@H]2[C@@H]3CCC4=CC(=O)CC[C@@H]4[C@H]3CC[C@@]21CC`, for which the max response in test [1] is -6.84%; in test [2] it was -8.15%; in test [3], -5.66%; in test [4], -5.98%; in test [5] it was -8.04%.
In the case of `CCC[C@@H](C=O)NC(=O)[C@H](CC(C)C)NC(=O)[C@H](CC(C)C)NC(=O)OCc1ccccc1` (Cbz-Leu-Leu-[Nva]-aldehyde), the Potency in test [1] is 4180 nM (active); in test [2] it was 3720 nM (active); in test [3], 9350 nM (active); in test [4] it was 2960 nM (active); in test [5] it was 14800 nM (active).
For `C=C(C)[C@@H]1CC[C@]2(C(=O)O)CC[C@]3(C)[C@H](CC[C@@H]4[C@@]5(C)CC[C@H](O)C(C)(C)[C@@H]5CC[C@]43C)[C@@H]12`, the max response was -12.6% in test [1]; -13.5% in test [2]; 1.59% in test [3]; -12.2% in test [4]; 0.0342% in test [5].
On to `COc1cc(N2CCC(C(N)=O)CC2)ccc1Nc1nc(N)c(Cl)c(Nc2ccccc2S(=O)(=O)C(C)C)n1`, for which the compound was classed as inactive in test [1]. Also, the values for the Potency in test [2] and in test [5] were 1480 nM (active) and 3720 nM (active), respectively. Moreover, the max response in test [3] is -18.3%; in test [4], 2.09%.
Consider `CCOC(=O)C=C[C@H](C[C@@H]1CCNC1=O)NC(=O)[C@@H](CC(=O)[C@@H](NC(=O)c1cc(C)on1)C(C)C)Cc1ccc(F)cc1`, for which the max response was -2.35% in test [1]; -0.69% in test [2]; -7.58% in test [3]; 4.76% in test [4]; 0.598% in test [5].
On to `COc1cc([C@@H]2c3cc4c(cc3[C@H](O)[C@H]3COC(=O)[C@@H]23)OCO4)cc(OC)c1OC`, for which the Potency in test [1] is 296 nM (active); in test [2] it was 132 nM (active); in test [4], 235 nM (active); in test [5], 187 nM (active). Besides, in test [3], the max response was 4.88%.
For the compound `CC(=O)N[C@H]1[C@@H]([C@H](O)[C@H](O)CO)OC(C(=O)O)=C[C@@H]1N=C(N)N`, the max response in test [1] was -3%; in test [2], 2.95%; in test [3] it was -9.9%; in test [5] it was 3.71%. In test [4], the compound was called inactive.
As to `COc1ccnc2[nH]cc(C(=O)C(=O)N3CCN(C(=O)c4ccccc4)C[C@@H]3C)c12`, the max response was -9.05% in test [1]; -2.26% in test [2]; -2.32% in test [3]; 3.92% in test [4]; -11.5% in test [5].
In the same order, the values of `Cc1onc(-c2ccccc2)c1C(=O)N[C@@H]1C(=O)N2[C@@H](C(=O)O)C(C)(C)S[C@@H]12` are -3.26%, -0.866%, -5.57%, 3.95% and -2.28%.
In the same order, the values of `COc1cc(C(C)C)c(Oc2cnc(NC(CO)CO)nc2N)cc1I` are 3.93%, -7.36%, -12.7%, -2.87% and 1.73%.
As for `CON=C(C(=O)N[C@@H]1C(=O)N2C(C(=O)O)=C(Cn3ccc(=N)n3CCO)CS[C@H]12)c1csc(N)n1`, the max response in test [1] is -8.38%; in test [2], -24.1%; in test [3] it was 4.51%; in test [5], 1.39%. In test [4], the compound was classed as inactive.
Take `CCC[C@H]1C[C@H](C(=O)N[C@@H]([C@@H]2O[C@@H](SC)[C@@H](O)[C@@H](O)[C@@H]2O)[C@H](C)Cl)N(C)C1`: the max response in test [1] is -6.31%; in test [2], -2.02%; in test [3] it was -10.7%; in test [4], 0.31%; in test [5], -6.56%.
In the same order, the values of `Nc1ccn(C2CO[C@H](CO)O2)c(=O)n1` (stereo partly specified) are -10.6%, -12.3%, 1.07%, 6.69% and -8.89%.
For `CCN(CC)Cc1ccc2cc(COC(=O)Nc3ccc(C(=O)NO)cc3)ccc2c1`, the Potency in test [1] is 7430 nM (active); in test [2] it was 418 nM (active); in test [3], 1300 nM (active); in test [4], 1160 nM (active); in test [5], 2310 nM (active).
Turning to `CN[C@H]1[C@@H](O)[C@@H]2O[C@@H]3O[C@H](C)CC(=O)[C@]3(O)O[C@@H]2[C@@H](NC)[C@H]1O`, the max response in test [1] is 4.26%; in test [2], -3.13%; in test [3], -0.114%; in test [5], 4.68%. The compound was classed as inactive in test [4].
On to `C[C@H]1O[C@H](O[C@H]2[C@H](O)[C@@H](O)[C@@H](O[C@H]3[C@H](O)[C@@H](O)C(O)O[C@H]3CO)O[C@H]2CO)[C@H](O)[C@@H](O)[C@H]1N[C@H]1C=C(CO)[C@@H](O)[C@H](O)[C@@H]1O` (stereo partly specified), for which the max response in test [1] was 1.59%; in test [3], -16.9%; in test [4], 4.29%; in test [5], -1.18%. In addition, the Potency in test [2] is 9350 nM (active).
Regarding `COc1ccc(Nc2nccc(NCCO)n2)cc1`, the max response in test [1] is 1.05%; in test [2], -0.619%; in test [3] it was 0.234%; in test [4], -27.2%; in test [5], 1.01%.
As for `C=CC1=C(C(=O)O)N2C(=O)[C@@H](NC(=O)C(=NO)c3csc(N)n3)[C@H]2SC1`, the result in test [1] and in test [5] was inactive. Moreover, the results for the max response in test [2], in test [3] and in test [4] were 0.682%, 4.35% and 4.36%, respectively.
As for `O=C(C[C@@H]1CC=CCCC(=O)O[C@H](c2ccccc2)CNC1=O)NCc1ccc(Cl)cc1`, the result in test [1], in test [3], in test [4] and in test [6] was inactive. Besides, the max response is -3.28% in test [2] and -2.63% in test [5].
